TAG inh = inhibitors of triacylglycerol accumulation, primary screen, cell-based, uHTS, fluorescence, H9c2 | H9c2 cells, Nile Red lipid (TAG) fluorescence; cells loaded with 200 µM oleic acid | inhibition, % at 12.5 µM | actives 0.66% (n = 230,000) | AID 651582, 2012;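 active = pattern-corrected inhibition of lipid staining of at least 50% with the nuclear-stain viability signal not falling by more than 50%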;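 note: 0% = DMSO wells and 100% = triacsin C control wells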
beta cell repl = inducers of MIN6 beta-cell proliferation, primary screen, ATP luminescence, uHTS; MIN6 cells proliferation, ATPlite luminescence, 48 h; cells starved in 0.2% serum; 100% = growth in 10% serum; actives 0.29% (n = 330,000); proliferation, % at 10 µM; AID 2380, 2010;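 active = compounds whose signal lies at least 3.5 SD above the mean of all wells on their plate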;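 note: 0% = DMSO-treated cells in low-serum medium and 100% = 10% serum control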
hiPSC survival = enhancers of single-cell hiPSC survival, primary screen, ATPlite luminescence; survival enhancement, % at 20 µM; actives 0.044% (n = 360,000); 100% = ROCK inhibitor wells, 0% = DMSO; in the data active = survival enhancement above about 18%;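 note: cells exposed to compounds for 16 hours before the ATP read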
H9c2 TAG conf = triacylglycerol accumulation inhibitors, retest, confirmation, cell-based, single concentration, Nile Red fluorescence, H9c2; shares compounds with TAG inh; H9c2 lipid accumulation; cells loaded with 200 µM oleic acid; inhibition, % at 12.5 µM; actives 71% (n = 990);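 active = mean inhibition across replicates of 40% or more; inactive = mean inhibition below 40%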;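 note: plate controls were DMSO only wells for no effect and Triacsin C treated wells for full effect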
Active calls of the source: *; / = not tested or not shown; ! = not active in a repeat. Shown are actives, neighbours in structure and some others; about 0.71% of the full set was active somewhere.

SMILES | TAG inh | beta cell repl | hiPSC survival | H9c2 TAG conf
Cc1ccccc1Cn1c(C)c(C(=O)NCCC#N)sc1=O | 3 | / | -3 | /
CC(CC(=O)Nc1ccc2c(c1)c(=O)n(C)n2-c1cccs1)c1ccccc1 (stereo unspecified) | -7 | / | -4 | /
O=C(NCCC1=CCCCC1)C1CCN(C(=O)Nc2ccccc2)CC1 | 51* | -2 | -2 | 33
O=C(Nc1ccccc1)Nc1nnc([C@@H]2C[C@H](O)[C@@H](CO)O2)s1 | 3 | / | 2 | /
COc1ccc(CCNC(=O)Cc2cc(OCc3ccccc3)c(OC)cc2[N+](=O)[O-])cc1OC | 63* | -2 | 0 | 33
COc1ccc(C(C(=O)NC(C)(C)C)N(Cc2cccs2)C(=O)CCC(=O)Nc2cc(C)on2)cc1 (stereo unspecified) | 70* | -1 | -4 | 49*
COc1ccc(CNC(=O)CCS(=O)(=O)c2ccc3nc(C)sc3c2)cc1 | 1 | / | 0 | /
Cc1cccc(N2CN(S(=O)(=O)c3cccc([N+](=O)[O-])c3)c3nc4ccccc4nc32)c1 | 54* | -3 | 2 | 37
C=C(C)COc1ccc(-c2[nH]ncc2-c2ccc(OC)c(OC)c2)c(O)c1 | 10 | -4 | -6 | /
Oc1ccccc1Nc1nc(NCC2CCCO2)c2ccccc2n1 (stereo unspecified) | 13 | -5 | -1 | /
CCOC(=O)c1cc(-c2ccncc2)nc2c1c(C)nn2-c1ccccn1 | 68* | -1 | 12 | 43*
COc1ccccc1N(C)S(=O)(=O)c1ccc(Cl)c(C(=O)Nc2ccccc2N2CCOCC2)c1 | -16 | / | 0 | /
Nc1nc(NCc2ccc(Cl)cc2)nc(NCCO)c1[N+](=O)[O-] | -37 | 0 | 0 | /
CC(=O)N(CCc1ccccc1)c1ccc2c(c1)C1CC2CCN1C(=O)OCc1ccccc1 (stereo unspecified) | -10 | / | 0 | /
CCc1nc2ccc(C(=O)Nc3cc(-c4ccccc4)ccc3OC)cn2c1N(C)C(=O)c1cccc(OC)c1 | -4 | / | -1 | /
CCc1nc2ccc(C(=O)NCc3ccc(OC)cc3)cn2c1N(C)CCC(C)C | -9 | / | 2 | /
COC(=O)CNC(=O)COC(=O)/C=C/c1cccs1 | -2 | -2 | 1 | /
Cc1ccc(N2C(=O)C3CC(c4ccccc4)=C4C5C=CC(C6C(=O)N(c7ccc(C)cc7)C(=O)C56)C4C3C2=O)cc1 (stereo unspecified) | / | -2 | 0 | /
COc1ccc(N(CC(=O)Nc2cccc(C)c2)S(=O)(=O)c2c(C)n[nH]c2C)cc1 | 35 | -4 | 3 | /
O=c1c(-c2cc3ccccc3o2)[n+]([O-])c2ccccc2n1OCc1ccccn1 | 29 | 0 | -1 | /
Cc1ccc(CNC(=O)CCCCCNC(=O)N2CCn3c2nc2ccccc23)cc1 | / | 5 | 2 | /
CC1=CC2C(C(O)CC3(C)C2CC(C)C32OCOC23COCO3)C2(C)C/C(=C\O)C(=O)C=C12 (stereo unspecified) | 110 | / | -2 | /
C=C1C(=O)C23CCC4C(C)(C(=O)OC)CCCC4(C)C2CCC1(O)C3 (stereo unspecified) | 117 | / | -5 | /
O=C(Nc1nc2ccc(C(=O)N3CCCCC3)cc2s1)C1CCCCC1 | 64* | -5 | -1 | 68*
Cc1cc(C)nc(-n2nc(C)cc2NC(=O)CN2CCCC2)n1 | / | 3 | 0 | /
SMILES | TAG inh | beta cell repl | hiPSC survival | H9c2 TAG conf
COc1cc(C)nc(N2CCCC(C(=O)Nc3cccc(Cl)c3Cl)C2)n1 (stereo unspecified) | 16 | -2 | -1 | /
COc1ccc(C(=O)Nc2ccc(C(=O)Nc3cccc(C)c3)cc2)cc1 | 56* | -6 | 0 | 38
CCOC(=O)C1(C)CCN1C(=O)c1ccc(F)c(Cl)c1 (stereo unspecified) | -23 | / | 0 | /
CCN(CC)S(=O)(=O)c1cc(Cl)ccc1OC | -6 | -2 | 2 | /
COc1ccc(-c2cc(C(=O)Oc3ccc([N+](=O)[O-])cc3)c3ccccc3n2)cc1 | 6 | -6 | -4 | /
Cc1cccc(C)c1NC(=O)c1nc(S(=O)(=O)Cc2ccccc2)ncc1Cl | / | -7 | 0 | /
COc1ccc(-n2cc(CN3CCCC3)c(-c3cccc(F)c3)n2)cc1 | 80* | -3 | -1 | 25
O=C(NC(=S)N(Cc1ccccc1)Cc1ccccc1)C1CCCCC1 | 54* | -2 | 2 | 0
CCCCN1CC(COCc2ccccc2)Oc2cccc(OCCN3C(=O)[C@@H]4[C@H](C3=O)C3C=C[C@H]4C3)c2S1(=O)=O (stereo partly specified) | 4 | / | 0 | /
CCOC(=O)C1(CCc2ccccc2)CCN(Cc2cnc(N(C)C)s2)CC1 | -12 | -1 | -1 | /
COc1ccc(NC(=O)Cn2c(=O)n(-c3ccc(CC(=O)NCc4ccco4)cc3)c(=O)c3ccccc32)cc1 | 65* | -1 | 0 | 54*
COc1ccc(C(=O)N2CCN(C(=O)c3cc(OC)c(OC)c(OC)c3)CC2)cc1 | 9 | -2 | 1 | /
O=C1c2ccccc2-c2c1cccc2C(=O)N1CCCCCC1 | / | 0 | 0 | /
COc1ccccc1Cc1c(C2CCCCC2)nc2cc(C)c(Br)c(C)n12 | / | / | 0 | /
CN(C)CCCn1c(SCC(=O)Nc2nc(-c3cccc(Br)c3)cs2)nc2ccccc2c1=O | 79* | -8 | -1 | 67*
N#C/C(=C\Nc1ccc2cn[nH]c2c1)c1nc(-c2ccc(Cl)cc2)cs1 | 78* | -6 | 1 | 83*
COc1cc(OC)c2c(-c3ccccc3)cc(=O)oc2c1C(CCN1CCCCC1)c1ccc2c(c1)OCO2 (stereo unspecified) | 58* | -8 | -4 | 41*
O=C(CN(Cc1ccco1)C(=O)c1cccc(Cl)c1)Nc1c(Cl)cc(Cl)cc1Cl | 53* | -4 | -2 | 39
Cc1nc(C(=O)Nc2ccccc2Cl)cc2c1[nH]c1ccccc12 | 75* | -6 | 16 | 55*
CCOC(=O)c1c(CN2CCNCC2)nc2ccc(Cl)cc2c1-c1ccccc1 | 70* | / | -4 | 78*
CCOC(=O)C(=C1Nc2ccccc2N1)n1c(-c2cccnc2)nc2ccccc21 | / | / | -1 | /
CC1=C(C(=O)Nc2ccccc2)C2(CCCCC2)C(C#N)=C(SCC(N)=O)N1 | 4 | -1 | -1 | /
COc1ccccc1[C@H]1C(c2cccc(C)c2)=NN(c2ccccc2)[C@@H]1CO | 72* | / | -2 | 15
Cc1noc(C)c1C(=O)N1CCC1(C)C(=O)NS(=O)(=O)c1cccs1 (stereo unspecified) | 2 | / | 0 | /
COc1ccc(/C=N/NC(=O)CCOc2ccccc2C)cc1OC | / | 2 | 0 | /
Nc1c2c(nc3ccccc13)CCCC2 | 12 | 0 | 6 | /
NC(=O)c1ccc(=O)n(Cc2ccc(Cl)cc2Cl)c1 | / | -4 | 0 | /
COc1ccccc1N(C)S(=O)(=O)c1ccc(C(=O)N(C)Cc2cccc(F)c2)cc1 | -23 | / | -3 | /

Screens (PubChem BioAssay)
